Bioassay records deposited in PubChem by National Center for Advancing Translational Sciences (NCATS).
This is a sample that favours compounds with a hit; in the whole collection about 3.2% have one here.
Nrf2 ARE act = Nrf2 pathway activation. AREc32 ARE-luciferase reporter (MCF7-derived line), luminescence, 24 h. Potency, µM (titrated, usually from 46.1 µM), for the others: at the highest dose activation, most hits filed as activators. 0.31% of 410,000 active; note: potency is the fitted concentration of half-maximal effect; % of control where 0% means no effect; nearly all actives have a fitted effect of over 65% in size
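ARE-driven firefly luciferase activity in AREc32 cells measured after a 24 hr compound exposure at 37 deg C, using Steady-Glo reagent and a 30 min room-temperature hold.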
IL-2 act = activators of IL-2; activation, % (series mostly up to about 46 µM); AID 652025; IL-2 activation reporter assay, cell-based qHTS; stimulated with anti-CD3/CD4/CD28 beads; in transgenic mouse T cells; 0.065% of 360,000 active; in the data active = activation above about 50%; inconclusive = mostly about 30% to 49%; note: 0% is about no effect
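Readout is EGFP and DsRed signal by fluorescent plate cytometry after 18 h at 37 degrees C. Transgenic mouse T cells (750/well) received compound for 60 min before bead stimulation (anti-CD3, anti-CD4, anti-CD28); memory T cells served as non-tolerant control.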
p53 reactivator = re-activators of mutant p53; 0.063% of 320,000 active; Potency, µM (doses to about 92.2 µM), inactives show at the highest dose activity change, positive = activation, most hits filed as activators; H1299 p53-A138V BP100-luciferase reporter, luminescence, 24 h; note: potency is the fitted concentration of half-maximal effect; % of control where 0% means no effect; nearly all actives have a fitted effect of over 45% in size
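H1299 (p53-null), stable ts p53-A138V + BP100-Luc; 1000 cells/well, Opti-MEM/10% FBS; cpd 4 pt, 1:5; 24 h, 37 deg C, 5% CO2; detection reagent 10 min RT; luminescence.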
BRCA1 expr up = BRCA1 expression activation; Potency, µM (titrated, usually from 46.1 µM), inactives show top-dose activation, hits mostly activators; 1.1% of 380,000 active; MCF7-BRCA1-FFLuc reporter, luminescence, 48 h; response scale: scaled: vehicle 0%, 10 µM genistein 100%; note: potency is the fitted concentration of half-maximal effect; nearly all actives have a fitted effect of over 80% in size
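Using MCF7 cells harboring a BRCA1 firefly luciferase reporter, plated 2 h before compound pinning, the screen measured luminescence after 48 h incubation. Responses were normalized to DMSO and 10 microM genistein, then fitted for concentration-effect.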
A549 tox-1 = counter-screen for Nrf2 inhibitors: cytotoxicity in A549 cells; A549 ARE-Fluc cells, CellTiter-Fluor viability, 18-24 h; Potency, µM (highest dose often 46 µM), for the others: at the highest dose activity change, negative = cytotoxicity, actives largely listed as inhibitors; 0.16% of 390,000 active; AID 504648; note: potency is the fitted concentration of half-maximal effect; % is set by controls: 0 for no effect and ±100 for the full control effect
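Cytotoxicity counterscreen: CellTiter-Fluor fluorescence was measured in A549 ARE_Fluc cells after 18-24 h of compound exposure in a concentration series. The subsequent BugLite luminescent read reports ARE-luciferase activity.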
Nrf2 inh = inhibitors of Nrf2 signaling; 2.1% of 360,000 active; Potency, µM (doses to about 46 µM), inactives show top-dose activity change, negative = inhibition, hits mostly inhibitors; A549 ARE-Fluc reporter, luciferase luminescence, 18-24 h; note: potency is the fitted concentration of half-maximal effect; % is set by controls: 0 for no effect and ±100 for the full control effect; nearly all actives have a fitted effect of over 60% in size
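Quantitative HTS in A549 cells stably bearing an antioxidant response element-firefly luciferase construct. Inhibition of Nrf2-driven transcription was scored by luminescence after 18-24 h of compound exposure at 37 °C.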
FLuc enzyme inh = counter-screen for Nrf2 inhibitors: firefly luciferase enzyme inhibition. 4% of 1,400 active. Potency, µM (series often up to 57.5 µM), for inactives: at the top dose activity change, negative = inhibition, usual class: inhibitors. AID 720522. purified firefly luciferase, luminescence inhibition. shares compounds with Nrf2 inh; note: potency is the fitted concentration of half-maximal effect; % is set by controls: 0 for no effect and ±100 for the full control effect; nearly all actives have a fitted effect of over 65% in size
Target sequence (P08659 whole entry, looked up): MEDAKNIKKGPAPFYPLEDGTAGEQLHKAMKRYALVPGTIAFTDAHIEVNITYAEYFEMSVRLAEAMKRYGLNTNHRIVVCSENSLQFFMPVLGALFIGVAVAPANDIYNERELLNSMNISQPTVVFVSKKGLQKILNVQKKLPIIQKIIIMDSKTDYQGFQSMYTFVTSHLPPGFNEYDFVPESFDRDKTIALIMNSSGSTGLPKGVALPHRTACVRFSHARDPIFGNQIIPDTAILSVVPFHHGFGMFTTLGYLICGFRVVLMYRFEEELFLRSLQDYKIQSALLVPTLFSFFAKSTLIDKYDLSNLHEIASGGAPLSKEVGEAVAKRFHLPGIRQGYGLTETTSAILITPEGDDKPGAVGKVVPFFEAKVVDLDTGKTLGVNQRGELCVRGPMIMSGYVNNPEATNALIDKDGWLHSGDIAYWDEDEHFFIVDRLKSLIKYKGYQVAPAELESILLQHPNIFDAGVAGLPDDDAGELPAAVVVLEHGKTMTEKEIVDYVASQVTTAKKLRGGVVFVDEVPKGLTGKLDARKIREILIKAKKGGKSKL
A549 tox-2 = toxic to A549 ARE-Fluc cells in Nrf2 counterscreen. shares compounds with Nrf2 inh. A549 ARE-Fluc cells, cytotoxicity counterscreen. Potency, µM (series often up to 46.1 µM), inactives show top-dose activity change, negative = cytotoxicity, hits mostly inhibitors. 2% of 1,400 active;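 note: potency is the fitted concentration of half-maximal effect; cells exposed to compounds for 18 to 24 hours; % is set by controls: 0 for no effect and ±100 for the full control effect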
Nrf2 ARE inh = Nrf2 inhibition confirmed, A549 ARE-luciferase | shares compounds with Nrf2 inh | Potency, µM (titrated, usually from 46.1 µM), without a hit: top-dose activity change, negative = inhibition, hits mostly inhibitors | A549 ARE-firefly luciferase reporter, luminescence | 74% of 1,400 active | AID 720524; note: potency is the fitted concentration of half-maximal effect; % is set by controls: 0 for no effect and ±100 for the full control effect; nearly all actives have a fitted effect of over 65% in size
Numbers without * were called inactive. Unless noted, calls come from the whole dose curve; as a rule, active = well fitted curve in the direction sought with a large enough effect; inconclusive = small, poorly fitted or top-dose-only effect, or another doubt; inactive = no such curve, though single readings can be large; an effect the other way counts as inactive or inconclusive.

Results for CN(Cc1ccc(OC(F)F)cc1)C(=O)c1ccccc1Sc1ccccc1C#N ?
Nrf2 ARE act: 2%; IL-2 act: -7; BRCA1 expr up: -51%; A549 tox-1: -6%; Nrf2 inh: inconclusive

How did CC(c1nccs1)N(C)C(=O)c1cn(Cc2cccc3ccccc23)nn1 (stereo unspecified) do in these assays?
Nrf2 ARE act: -1%; IL-2 act: 0; p53 reactivator: inconclusive; BRCA1 expr up: inconclusive; A549 tox-1: 1%; Nrf2 inh: inconclusive

What do the screens show for `CCCOC1CCCN(C(=O)CCc2nnc(Cc3cccc(C)c3)o2)C1` (stereo unspecified)?
Nrf2 ARE act: 2%; IL-2 act: 2; p53 reactivator: 16%; BRCA1 expr up: 91%; A549 tox-1: 2%; Nrf2 inh: inconclusive

How did COc1ccc(CCNC(=O)c2cnc3sc(N4CCCCCC4)nn3c2=O)cc1 do in these assays?
Nrf2 ARE act: 1%; A549 tox-1: -8%; Nrf2 inh: inconclusive

What do the screens show for `CCOc1ccc(NCc2cccn2-c2nnc(N3CCC(C(=O)NC(C)c4ccccc4)CC3)s2)cc1` (stereo unspecified)?
Nrf2 ARE act: 0%; A549 tox-1: -7%; Nrf2 inh: inconclusive

How did C[n+]1ccc(-c2ccccc2)c2ccccc21 do in these assays?
Nrf2 ARE act: 1%; IL-2 act: 0; p53 reactivator: -3%; BRCA1 expr up: -52%; A549 tox-1: -15%; Nrf2 inh: 1.5µM*; FLuc enzyme inh: 0%; A549 tox-2: -1%

Results for COc1ccc(CC2NCC(O)C2OC(C)=O)cc1 (stereo unspecified) ?
Nrf2 ARE act: -5%; IL-2 act: -4; BRCA1 expr up: inconclusive; A549 tox-1: inconclusive; Nrf2 inh: 0.46µM*; FLuc enzyme inh: 1%; A549 tox-2: -5%; Nrf2 ARE inh: 1.5µM*

How did O=C1NC(=O)N(Cc2ccc(F)cc2)C(=O)/C1=C\c1ccc(N2CCCC2)cc1 do in these assays?
Nrf2 ARE act: -1%; IL-2 act: 2; p53 reactivator: 2%; BRCA1 expr up: 2%; A549 tox-1: 4%; Nrf2 inh: 4%

What do the screens show for `Clc1ccccc1CN1CCN(c2ccccc2)CC1`?
Nrf2 ARE act: -1%; IL-2 act: -3; p53 reactivator: 5%; BRCA1 expr up: 13%; A549 tox-1: -7%; Nrf2 inh: -16%

Results for Cc1ccc(-c2nnc(Nc3ccc(O)cc3)c3ccccc23)cc1S(=O)(=O)N1CCOCC1 ?
Nrf2 ARE act: -1%; A549 tox-1: -5%; Nrf2 inh: inconclusive

How did COc1ccc(N2C(=O)NC(=O)/C(=C\c3cn(C)c4ccccc34)C2=O)cc1 do in these assays?
Nrf2 ARE act: 2%; IL-2 act: 2; p53 reactivator: -2%; BRCA1 expr up: -16%; A549 tox-1: 11%; Nrf2 inh: 20%

Results for COc1cc2c(cc1OC)[C@@H]1C(=O)c3ccc4c(c3O[C@@H]1CO2)C[C@H](C(C)C)O4 ?
Nrf2 ARE act: 0%; IL-2 act: -2; p53 reactivator: 4%; BRCA1 expr up: -51%; A549 tox-1: -13%; Nrf2 inh: 0.29µM*; FLuc enzyme inh: 0%; A549 tox-2: -15%; Nrf2 ARE inh: 0.23µM*

Results for CC(Oc1ccc(Br)cc1)C(=O)N(Cc1nc(-c2ccccc2)no1)C(C)C (stereo unspecified) ?
Nrf2 ARE act: 0%; A549 tox-1: -21%; Nrf2 inh: inconclusive

How did COc1cc2c(cc1OC)C1C(=O)c3ccc4c(c3OC1CO2)CC(C(C)C)O4 (stereo unspecified) do in these assays?
Nrf2 ARE act: 4%; IL-2 act: 0; BRCA1 expr up: -83%; A549 tox-1: -7%; Nrf2 inh: 0.092µM*; FLuc enzyme inh: -1%; A549 tox-2: -16%; Nrf2 ARE inh: 0.058µM*

What do the screens show for `CCC(C)C1NC(=O)C(NC(=O)C(CC(C)C)N(C)C(=O)C2CCCN2C(=O)C(C)O)C(C)OC(=O)C(Cc2ccc(OC)cc2)N(C)C(=O)C2CCCN2C(=O)C(CC(C)C)NC(=O)[C@H](C)C(=O)[C@H](C(C)C)OC(=O)CC1O` (stereo partly specified)?
Nrf2 ARE act: -1%; IL-2 act: -6; BRCA1 expr up: inconclusive; A549 tox-1: 0.037µM*; Nrf2 inh: 0.0073µM*; FLuc enzyme inh: 2%; A549 tox-2: inconclusive; Nrf2 ARE inh: 0.01µM*

Results for CC(=O)N1CCCc2cc(S(=O)(=O)N3CCCC(C(=O)Nc4cccc(F)c4)C3)ccc21 (stereo unspecified) ?
Nrf2 ARE act: 1%; IL-2 act: -4; p53 reactivator: -3%; BRCA1 expr up: 0%; A549 tox-1: -9%; Nrf2 inh: 9.2µM*; FLuc enzyme inh: 3%; A549 tox-2: -2%

Results for On1ccccc1=S ?
Nrf2 ARE act: -3%; IL-2 act: -1; p53 reactivator: 2%; BRCA1 expr up: -12%; A549 tox-1: -12%; Nrf2 inh: inconclusive

Results for Cc1[nH]nc2ccc(-c3cncc(OC[C@@H](N)Cc4c[nH]c5ccccc45)c3)cc12 ?
Nrf2 ARE act: -3%; IL-2 act: 0; BRCA1 expr up: -79%; A549 tox-1: inconclusive; Nrf2 inh: 5.2µM*; FLuc enzyme inh: -1%; A549 tox-2: inconclusive
